# A selection: hits, their analogues and other compounds. The true share with any hit is near 2.2%.
# Mm-Cpn inhibitor: Inhibitors of TCP-1 ring complex (TRiC) of Methanococcus maripaludis (MmCpn): qHTS; hit rate 0.031% among 330,000; Potency, µM (series often up to 76.9 µM), for the others: at the highest dose activity, negative = inhibition, usual class: inhibitors; purified Mm-Cpn ATPase, ADP Transcreener TR-FRET; further: potency means the concentration at half of the fitted maximal effect; on the % scale 0 is the no-effect control and ±100 the full control effect; nearly all actives have a fitted effect of over 80% in size
#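 Purified archaeal Mm-CPN (25nM final) preincubated 10 min at 37degC with compound, then 10uM ATP for 30 min at 37degC; ADP measured by HTRF Transcreener TR-FRET; buffer 30 mM TRIS pH 7.4, 100mM KCl, 5mM MgCl2, 1mM DTT.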
# HEK293 tox: qHTS of GLP-1 Receptor Inverse Agonists: Cytotox Screen | hit rate 0.13% among 410,000 | HEK293 cAMP-luciferase reporter cells, luminescence, 24 h | Potency, µM (doses to about 38.3 µM), for inactives: top-dose activity change, negative = inhibition, most hits filed as inhibitors;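 further: loss of luciferase light is scored as toxicity; potency means the concentration at half of the fitted maximal effect; on the % scale 0 is the no-effect control and ±100 the full control effect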
#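 To flag toxic compounds, the library was rerun on cells for 24 hr at 37 deg C and 5% CO2. Viability-linked luminescence was captured 12 min after adding luciferase detection reagent.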
# CCT modulator: High-Throughput Screening for Modulators of Cytosolic Chaperonin Activity | purified chaperonin ATPase assay, HTRF ADP detection, 30 min | hit rate 0.3% among 360,000 | activity change, % (test concentration not listed), hits read low; in the data active means activity change below about -30%; further: on the % scale 0 is the no-effect control and ±100 the full control effect
#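 TRiC (40 or 20 nM final, by batch activity) in 30 mM Tris pH 7.4, 100 mM KCl, 5 mM MgCl2, 1 mM DTT was treated with compound at 76 uM single dose, then 10 uM ATP, 30 min at 37 °C. ADP was read by HTRF Transcreener.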
# GLP1R ag: qHTS of GLP-1 Receptor Agonists | Glucagon-like peptide 1 receptor (Homo sapiens), P43220 | HEK293 GLP-1R CRE-luciferase, luminescence, 4-6 h; cells express a hypersensitive GLP-1R form | Potency, µM (titrated, usually from 45.6 µM), for the others: at the top dose activation, hits mostly activators | hit rate 0.007% among 380,000 | AID 624172, 2012; further: potency means the concentration at half of the fitted maximal effect; % of control where 0% means no effect
# Target sequence (P43220 whole entry, looked up): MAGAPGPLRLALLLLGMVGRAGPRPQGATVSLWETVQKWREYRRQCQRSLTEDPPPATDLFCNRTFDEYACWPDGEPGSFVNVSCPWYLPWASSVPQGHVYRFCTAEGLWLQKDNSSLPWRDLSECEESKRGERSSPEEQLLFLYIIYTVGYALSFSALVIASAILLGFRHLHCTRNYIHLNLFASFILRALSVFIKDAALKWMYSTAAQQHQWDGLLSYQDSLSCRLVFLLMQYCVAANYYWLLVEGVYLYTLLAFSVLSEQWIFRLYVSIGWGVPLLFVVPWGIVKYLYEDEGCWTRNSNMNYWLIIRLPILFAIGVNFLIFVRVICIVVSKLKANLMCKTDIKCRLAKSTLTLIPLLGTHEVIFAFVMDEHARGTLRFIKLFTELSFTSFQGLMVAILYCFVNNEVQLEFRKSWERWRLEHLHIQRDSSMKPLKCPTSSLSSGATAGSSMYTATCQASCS
# uPA generation: qHTS for Inhibitors of Cell Surface uPA Generation; Potency, µM (series often up to 38.3 µM), inactives show at the top dose activity change, negative = inhibition, actives largely listed as inhibitors; hit rate 0.31% among 330,000; cell surface uPA generation assay, qHTS; active means well fitted inhibition curve with a large enough effect; inconclusive means small, poorly fitted or top-dose-only effect; inactive means no such curve, though single readings can be large or run the other way; tested in mouse RAW 264.7 cells; further: potency means the concentration at half of the fitted maximal effect; on the % scale 0 is the no-effect control and ±100 the full control effect; nearly all actives have a fitted effect of over 55% in size
# GLP-1R inv ag: qHTS of GLP-1 Receptor Inverse Agonists (Inhibition Mode) | HEK293 GLP-1R CRE-luciferase, luminescence, 24 h; GLP-1R form is constitutively active | Potency, µM (doses to about 38.3 µM), inactives show at the highest dose activity change, negative = inhibition, usual class: inhibitors | hit rate 1.6% among 410,000 | AID 624417, 2012; further: potency means the concentration at half of the fitted maximal effect; on the % scale 0 is the no-effect control and ±100 the full control effect; nearly all actives have a fitted effect of over 55% in size
#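 Using stably transfected HEK293 (constitutively active GLP-1R, cAMP-luciferase reporter), compounds were incubated 24 hr and luciferase measured by luminescence.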
# Active calls of the source: *; ? = inconclusive; · = no result given; [ ] = remark or other dose. Unless noted, the call rests on the fitted dose curve; in most records, active means well fitted curve in the direction sought with a large enough effect; inconclusive means small, poorly fitted or top-dose-only effect, or another doubt; inactive means no such curve, though single readings can be large; an effect the other way counts as inactive or inconclusive.
SMILES,Mm-Cpn inhibitor,HEK293 tox,CCT modulator,GLP1R ag,uPA generation,GLP-1R inv ag
CN1CCN(C2Cc3cc(Cl)ccc3Sc3cc(F)ccc32)CC1 (stereo not drawn),·,?,-0.6,6.5%,6.4%,5.01µM*
COc1ccc(NC(=O)CSc2nc3nc(C)c(Cc4ccccc4Cl)c(C)n3n2)cc1OC,·,4.8%,·,·,·,-0.8%
COc1cc(/C=N/NC(N)=S)cc(Br)c1OCc1ccccc1F,1.5%,5.62µM*,-2.1,-0.2%,-9.1%,-6.9%
CCOc1ccccc1NC(=O)CSC1=Nc2ccccc2C2=NC(CC(=O)NCc3ccc4c(c3)OCO4)C(=O)N12 (stereo not drawn),·,-15.8%,·,·,·,6.4%
O=C(CCCN1C(=O)/C(=C\c2cccc(Br)c2)SC1=S)Nc1ccc(C(=O)O)cc1,·,-10.5%,-4.2,2.2%,·,?
O=C(Cn1cc(SCc2ccc(C(F)(F)F)cc2)c2ccccc21)N1CCCCCC1,·,0.3%,·,·,·,7.08µM*
CSC[C@H]1CN(CCc2ccccc2)C(=O)[C@@H]1CC(=O)Nc1ccc(Br)cc1,·,-13.4%,-1.2,4.6%,·,10µM*
CCOC(=O)CSc1nnc([C@H](Cc2ccccc2)NC(=O)OC(C)(C)C)o1,0.8%,-7.0%,-0.1,5.3%,·,-17.8%
O=C1N[C@@H](Cc2c[nH]c3ccccc23)COC(=O)[C@@H](Cc2ccc(F)cc2)C/C=C\C[C@H]1CC(=O)N(CCO)Cc1ccccc1,1.7%,?,1.7,-5.9%,?,8.91µM*
COc1ccccc1-c1noc(-c2ccc(NCc3cccnc3)c([N+](=O)[O-])c2)n1,·,1.3%,·,·,·,16.9%
CC(C)(C)NC(=O)CSc1ncnc2c1nnn2Cc1ccccc1Cl,-5.4%,-27.1%,-2.0,-11.3%,-11.9%,3.98µM*
COC(=O)C1C(=O)c2c([nH]c(C(=O)OCC3CCCO3)c2C)CC1C (stereo not drawn),-0.2%,16.1%,-0.8,2.6%,12.6µM*,4.2%
CCN(c1ccccc1)S(=O)(=O)c1ccc(NC(=O)c2cc(=O)c3ccc(C)c(C)c3o2)cc1,·,3.8%,·,·,·,5.0%
O=C(Cc1ccccc1F)Nc1nc(-c2ccc(F)cc2)cs1,5.5%,-7.8%,2.6,2.2%,3.5%,8.91µM*
CC(Nc1nc(N2CCNCC2)nc2ccccc12)c1ccccc1 (stereo not drawn),2.9%,?,-0.4,-0.2%,-5.0%,11.2µM*
COc1ccc(C2C(=O)N(C3CCC(C)CC3)CC(=O)N2C2CCCCC2)cc1OC (stereo not drawn),·,-4.6%,·,·,·,8.3%
Cc1ccc(C2=NN(C(=O)CCC(=O)O)C(c3cccc([N+](=O)[O-])c3)C2)cc1 (stereo not drawn),-0.4%,-0.3%,-3.0,-2.9%,0.0%,17.5%
COCC(=O)OC/C(O)=C(\C#N)c1nc2ccccc2[nH]1,-1.1%,?,0.3,3.2%,-3.5%,5.01µM*
O=C(COC(=O)/C=C/c1cccs1)NC(c1ccccc1)c1ccccc1,0.2%,-7.1%[1.53 µM],-2.6,-3.4%,1.7%,9.8%
COc1ccccc1CNC(=O)C12CC3CC(CC(C3)C1)C2,1.0%,-16.2%,-2.8,3.7%,4.7%,11.2µM*
O=C(Cn1ncc(Cl)c(Cl)c1=O)NC1CCCCC1,-2.1%,?,-0.6,-7.2%,10µM*,?
CC1=[N+](C)c2ccc3ccccc3c2C1(C)C,-5.1%,-28.7%,-2.5,-2.7%,2.24µM*,-10.1%
Cc1ccc2nc(-c3ccccc3)cn2c1,-4.3%,1.8%,0.4,-14.9%,-13.8%,?
Cc1ccc(NC(=O)NC(C)c2c(-n3cccc3)sc(C)c2C)cc1F (stereo not drawn),·,-27.8%,·,·,·,?
Cc1ccc(SCCNC(=S)Nc2cc(C)cc(C)c2)cc1,1.5%,?,2.5,0.9%,-0.2%,7.94µM*
SMILES,Mm-Cpn inhibitor,HEK293 tox,CCT modulator,GLP1R ag,uPA generation,GLP-1R inv ag
Cc1ccccc1-n1c(C)cc(/C=C(\C#N)C(=O)NCC2CCCO2)c1C (stereo not drawn),-1.0%,-6.1%,-0.6,5.7%,0.5%,?
CN(C)CCCN(C(=O)c1ccc(S(=O)(=O)N(C)Cc2ccccc2)cc1)c1nc2cc3c(cc2s1)OCO3,-0.7%,?,-0.9,0.0%,0.5%,7.08µM*
CC(C)(C)NC(=O)C(OC(=O)c1cccs1)c1ccccc1 (stereo not drawn),0.4%,0.5%,0.0,12.6%,8.9%,-27.7%
O=C(CCN1C(=O)NC2(CCCC2)C1=O)Nc1ccc(Sc2ccc(Br)cc2)cc1,·,-1.9%,0.4,3.5%,·,11.2µM*
c1ccc(-n2cc(CN3CCCC(CN4CCCC4)C3)c(-c3ccc4c(c3)OCO4)n2)cc1 (stereo not drawn),0.1%,?,0.3,16.1%,-14.7%,10µM*
Cc1nc2cc(NC(=O)c3ccc(N4C(=O)CCC4=O)cc3)ccc2s1,0.9%,-4.1%,-75.8*,-8.0%,-16.7%,7.0%
CC(Nc1nc(-c2cccnc2)nc2ccccc12)c1ccccc1 (stereo not drawn),·,-31.3%,-0.1,5.9%,·,?
Fc1ccccc1-c1ccc(/C=N/Nc2nc3ccccc3[nH]2)o1,-3.7%,12.0%,-0.1,17.0%,3.98µM*,?
CCOc1ccc(C2C(C(=O)Nc3ccc(C)cc3C)=C(C)Nc3c(C(=O)Nc4ccc(C)cc4)cnn32)cc1OC (stereo not drawn),·,-6.1%,·,·,·,3.7%
CCOc1ccc(CC(=O)Nc2c(C(=O)c3ccccc3)oc3ccc(OC)cc23)cc1OCC,·,3.2%,·,-0.5%,·,1.1%
CC(C)(C)c1cc(C(=O)NNC(=O)Nc2cccc(Cl)c2)n(Cc2ccccc2)n1,0.0%,-20.3%,-0.2,1.1%,-5.8%,5.01µM*
C/C(=C(/CCOC(=O)C(C)C)SS/C(CCOC(=O)C(C)C)=C(\C)N(C=O)Cc1cnc(C)nc1N)N(C=O)Cc1cnc(C)nc1N,·,·,·,0.0%,·,·
Oc1ccc2ccccc2c1N=Nc1ccccn1,-0.5%,2.51µM*,-1.6,?,-11.5%,?
CCOc1ccc(/C=C2\SC(=O)N(CCNC(=O)C3COc4ccccc4O3)C2=O)cc1OC (stereo not drawn),1.9%,-15.1%,-34.5*,-7.4%,-11.5%,-6.1%
O=C(Nc1ncccc1O)c1cc2ccccc2o1,1.7%,?,-1.5,-25.8%,-5.2%,11.2µM*
CCN(CC)C(=O)c1c(-c2ccccc2)c(-c2ccccc2)nn(C)c1=O,·,-1.2%,·,·,·,-5.3%
CN(C)CC(C(=O)c1ccccc1)c1ccccc1 (stereo not drawn),-0.3%,8.91µM*,-1.8,-42.0%,-6.1%,13.0%
COc1ccc(CNCCC(c2ccc(OC)cc2)c2ccccc2OC)cc1 (stereo not drawn),-0.7%,?,2.1,5.5%,-0.3%,10µM*
COCCNC(=S)N/N=C(\C)c1ccc(O)cc1,3.6%,?,-2.6,5.4%,-2.0%,-21.1%
COc1ccc(N(Cc2cccs2)C(=O)COc2ccc([N+](=O)[O-])cc2)cc1,·,3.1%,·,·,·,?
CC1=C[C@@H](O)CC(C)(C)[C@@H]1/C=C/C(C)=C/C=C/C(C)=C/C=C/C=C(C)/C=C/C=C(C)/C=C/C1=C(C)C[C@H](O)CC1(C)C,·,·,·,-5.5%,·,·
O=C(Nc1cc(C(F)(F)F)ccc1Cl)c1cc(S(=O)(=O)NCc2ccccc2)ccc1F,·,5.7%,·,·,·,3.9%
